We go through 39 molecules from PubChem BioAssay (Tox21).

Values joined by “and” are separate entries in the source; they are usually repeats but may differ in a detail not shown here. Identical values can stand only once. Inconclusive results are not listed. Entries that show only a call come without a potency. Where a structure was tested more than once in an assay, its records may differ in their call. Active and inactive are the calls of the source. Calls come from the whole dose curve; as a rule, active = well fitted cell-killing curve with a large enough effect in the repeat runs; inconclusive = weak or mixed curves, or effect the other way; inactive = no such curve, though single readings can be large or run the other way.
Potency is the fitted concentration of half-maximal effect.

The experiment is described as follows: qHTS assay to identify small molecule antagonists of the sonic hedgehog signaling (Shh) pathway - cell viability counter screen (AID 1259367). Note: nearly all actives have a fitted effect of over 55% in size. Conditions: NIH/3T3 Gli1-Luc viability, CellTiter-Fluor, 24 h; series mostly up to 92.4 µM. The source says:
National Center for Advancing Translational Sciences [NCATS]
NIH Chemical Genomics Center [NCGC]
U.S. Environmental Protection Agency [EPA]
National Institutes of Environmental Health Sciences [NIEHS]
National Toxicology Program [NTP]
U.S. Food and Drug Administration [FDA]
The sonic hedgehog (Shh) pathway is essential for normal embryonic development. Dysregulation of the Shh pathway can cause severe developmental defects in organs. Therefore chemicals that interfere with the pathway are potential developmental toxicants. A cell line designated 3T3Gli1-Luc (DMB/OARSA/CFSAN/FDA, Laurel, MD), a NIH/3T3 derived clone containing stably integrated Gli1-Luc reporter is used to detect chemical interference of the Shh pathway, by changes in the expression of the firefly Luc gene under the control of the Gli1 transcriptional response element. This cell line was used to screen Tox21 libraries for identifying and prioritizing the potential developmental toxicants that interfere Shh pathway. Conditioned medium-stimulated mode was used to screen for chemicals inhibiting Shh signaling. The cytotoxicity of the compounds was tested in parallel by measuring the cell viability using CellTiter-Fluor assay system (Promega, Madison, WI) in the same wells.
Tox21 Assay Protocol Summary:
3T3 Gli1-Luc cells were dispensed at 2,000 per well in 5uL of culture medium into white solid bottom 1536-well plates (Greiner Bio-One, Monroe, NC) using a Multidrop Combi (Thermo Scientific, Waltham, MA) dispenser. The assay plates were incubated at 37 C and 5% CO2 for 4hr, and then 23nL of compounds dissolved in DMSO and positive control were transferred using a Pintool station (Wako, San Diego, CA). The compound transfer was followed by the addition of 1ul conditioned medium or assay buffer using two separate tips of Flying Reagent Dispenser (FRD, Aurora Discovery, San Diego, CA). The assay plates were incubated at 37C and 5% CO2 for 24hr. For viability read, after 23hr of compound treatment, 1uL of CellTiter-Fluor reagent (Promega Corporation, Madison, WI) was added to each well of the assay plates using Flying Reagent Dispenser (FRD, Aurora Discovery, San Diego, CA) and incubated the assay plates at 37C for 1hr. The fluorescence signal was quantified using a ViewLux plate reader (Perkin Elmer, Shelton, CT).
In general terms: Quantitative high-throughput screening tests each substance at several concentrations.
Consider `c1ccc(OCCOc2ccccc2)cc1`, for which the Potency result is “inactive”.

As to `C[C@H]1C[C@H]2[C@@H]3CCC4=CC(=O)C=C[C@]4(C)[C@@]3(F)[C@@H](O)C[C@]2(C)[C@@]1(O)C(=O)CO`, the Potency result is “inactive”.

Regarding `CCCCOC(=O)COc1ccc(Cl)cc1Cl`, the Potency entry was “inactive”.

Take `O=C(O)c1ccc(C(=O)O)cc1`: the Potency result was “inactive”.

As for `CSCCC=O`, the Potency result was “inactive”.

With `C=CCOC(=O)c1ccccc1C(=O)OCC=C`, the Potency result is “inactive”.

Consider `Cc1cnc(C(=O)NCCc2ccc(S(=O)(=O)NC(=O)NC3CCCCC3)cc2)cn1`, for which the Potency result was “inactive”.

Turning to `CN(C)CCC(c1ccccc1)c1ccccn1` (stereo not given), the Potency entry was “inactive”.

In the case of `O=S1(=O)CC=CC1`, the Potency was 46.9 µM (active) and inactive.

`CN(C)CCCN`: the Potency result is “inactive”.

As to `CC(=O)CC(=O)Nc1ccccc1C`, the Potency result is “inactive”.

`O=C1CCC(N2C(=O)c3ccccc3C2=O)C(=O)N1` (stereo not given): the Potency result is “inactive”.

On to `CCC(O)OCCCOC` (stereo not given), for which the Potency was 28 µM (active) and inactive.

Turning to `Cc1ccc(N(C)C)cc1`, the Potency result is “inactive”.

On to `FC(F)(F)c1ccc(Cl)c(Cl)c1`, for which the Potency result is “inactive”.

As for `CC1CCC2CC1C2(C)C` (stereo not given), the Potency entry was “inactive”.

As for `O=c1[nH]c(=O)n([C@H]2CCCO2)cc1F`, the Potency entry was “inactive”.

As for `CC(C)(C)[C@@H](O)[C@@H](Cc1ccc(Cl)cc1)n1cncn1`, the Potency result was “inactive”.

On to `O=C(CC(C(=O)OC1CCCCC1)S(=O)(=O)O)OC1CCCCC1` (stereo not given), for which the Potency entry is “inactive”.

On to `O=C=NCCCCCCN=C=O`, for which the Potency result is “inactive”.

For `CCCCCCCCCCCCCCCO`, the Potency result was “inactive”.

Take `OCc1cccnc1`: the Potency result is “inactive”.

Take `O=C(O)c1ccccc1C(c1ccc(O)cc1)c1ccc(O)cc1`: the Potency result is “inactive”.

Turning to `C#C[C@]1(O)CC[C@H]2[C@@H]3CCC4=CC(=O)CC[C@@H]4[C@H]3CC[C@@]21C`, the Potency result is “inactive”.

As for `OCCOCCN1CCN(C2=Nc3ccccc3Sc3ccccc32)CC1`, the Potency entry was “inactive”.

For `CC(=O)CC(=O)Nc1ccccc1`, the Potency result was “inactive”.

Regarding `OCCOCCOCCO`, the Potency entry is “inactive”.

As for `CC(=O)Nc1cccc(O)c1`, the Potency result is “inactive”.

`COS(C)(=O)=O`: the Potency entry is “inactive”.

As to `CCN(CC)CCCC(C)Nc1ccnc2cc(Cl)ccc12` (stereo not given), the viability change, negative = cytotoxic was -9.15% [at 8.39 µM] (inactive) and -19.2% [at 19 µM] (inactive).

As for `CCN(CC)c1ccc(C(=O)c2ccccc2C(=O)O)c(O)c1`, the Potency entry is “inactive”.

Regarding `CCCCCCCCCCCCCCO`, the Potency result is “inactive”.

As for `O=C(O)c1ccc2c(c1)C(=O)OC2=O`, the Potency result was “inactive”.

Consider `NNc1nncc2ccccc12`, for which the Potency was 61.1 µM (active) and the viability change, negative = cytotoxic is 1.95% [at 19 µM] (inactive).

On to `O=C(O)c1cc(O)c(O)c(O)c1`, for which the Potency entry is “inactive”.

For `C=C(C)C(=O)Nc1ccc(Cl)c(Cl)c1`, the Potency result is “inactive”.

Turning to `Cc1ccc(S(N)(=O)=O)cc1`, the Potency entry was “inactive”.

In the case of `CC1=C(C)S(=O)(=O)CCS1(=O)=O`, the Potency entry was “inactive”.

On to `CCCCCC/C(C=O)=C\c1ccccc1`, for which the Potency entry is “inactive”.
